The entries come from a sample that favours hits as a whole.
ClpP mod: qHTS Assay for Activators of ClpP; Potency, µM (series often up to 57.5 µM); AID 651965, 2013; purified B. subtilis ClpP, FRET peptide cleavage, 20 min; actives 1.9% (n = 340,000); ATP-dependent Clp protease proteolytic subunit (Bacillus subtilis (strain 168)), P80244; active = well fitted falling curve with a large enough effect; inconclusive = small, poorly fitted or top-dose-only effect; inactive = no such curve, though single readings can be large or run the other way; note: the source files actives as falling curves though it sought activators and does not explain the sign; nearly all actives have a fitted effect of over 65% in size
Target sequence (P80244 whole entry, looked up): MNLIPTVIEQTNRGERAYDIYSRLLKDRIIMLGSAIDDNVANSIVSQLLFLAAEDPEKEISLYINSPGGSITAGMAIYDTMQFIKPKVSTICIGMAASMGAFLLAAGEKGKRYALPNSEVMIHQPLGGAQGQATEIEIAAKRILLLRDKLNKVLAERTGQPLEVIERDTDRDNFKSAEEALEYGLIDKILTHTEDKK
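Buffer: 100 mM Tris/HCl pH8, 100 mM KCl, 0.05% low protease BSA, 2.5% glycerol, 0.01% Tween-20. ClpP 10 microg/mL final; 20 min RT; delta FRET normalized to ADEP and DMSO controls.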
GALK inhibitor: blocks human galactokinase activity; P51570; Purified GALK, Kinase-Glo residual ATP luminescence; Potency, µM (doses to about 57.5 µM), most hits filed as inhibitors; actives 0.007% (n = 270,000); AID 1868
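ATP-depletion format; final 35 uM ATP, 100 uM D-galactose, 5 nM enzyme; pH 8.0 HEPES/Mg2+ buffer; 60 min RT; luminescence read 10 min after detection reagent.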
Eya2 inh: Eya2 (human) phosphatase inhibition; Potency, µM (highest dose often 76.9 µM), most hits filed as inhibitors; recombinant Eya2, OMFP fluorescence dephosphorylation (OMFP is methylfluorescein phosphate); O00167; AID 488837; actives 0.006% (n = 330,000)
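Eya2 (0.2 uM) preincubated 10 min at ambient with compound, then OMFP substrate added at 50 uM; 10 min reaction in 50 mM HEPES pH 7.5, 50 mM NaCl, 5 uM MgCl2, 0.05% BSA, 1 mM DTT. Fluorescence read at Ex 485/Em 525 nm.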
USP2a inh: blocks human ubiquitin-specific protease USP2a. O75604. USP2 core, Ub-CHOP2 coupled fluorogenic reporter, 485/531. Potency, µM (doses to about 38.3 µM), hits mostly inhibitors. actives 0.01% (n = 330,000)
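USP2 core (10nM final) preincubated 30min RT with compound in 20mM Tris-HCl pH 8.0, 2mM CaCl2, 2mM beta-mercaptoethanol, 0.05% CHAPS; 25nM Ub-CHOP2 plus 25nM reporter substrate added, fluorescence (Ex485/Em531) read after 60min.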
Of the large screens only hits and unclear results are named; the others gave an inactive call. Unless noted, calls come from the whole dose curve; as a rule, active = well fitted inhibition curve with a large enough effect; inconclusive = small, poorly fitted or top-dose-only effect, or effect the other way; inactive = flat fitted curve, though single readings scatter.

COC(=O)C1=C(CCc2ccccc2)NC(=O)NC1c1ccc(Cl)cc1 (stereo not given)	none (no result: GALK inhibitor, Eya2 inh, USP2a inh)
Cc1cc2nnc(SCC(=O)Nc3cc(S(=O)(=O)N4CCOCC4)ccc3Cl)n2c2ccccc12	ClpP mod 32µM
Cc1cccn2c(=O)c3cc(C#N)c(=NC(=O)c4ccncc4)n(CCCOC(C)C)c3nc12	none
CCOC(=O)CNc1c(-c2ccc(O)cc2)nc2ccccn12	ClpP mod 32µM
COc1ccc(/C=C/C(=O)NCc2cccnc2)cc1	none
Cc1cc2oc(C(=O)NC3CCS(=O)(=O)C3)c(C)c2cc1C (stereo not given)	ClpP mod 28.2µM
Cc1nn(-c2ccccc2)c(C)c1/C=N/NC(=O)c1cccs1	ClpP mod 25µM
Cc1cn2nc(N)c3ccccc3c2n1	ClpP mod 28µM
COc1ccc(N2CCN(Cc3cc(=O)c(OCC(=O)Nc4ccccc4)co3)CC2)cc1	none (no result: GALK inhibitor)
O=C(CSc1nc2ccccc2c(=O)n1CCCN1CCOCC1)Nc1cccc(S(=O)(=O)N2CCCCCC2)c1	ClpP mod 18µM
O=C(CCc1ccccc1)Nc1ccc2c(c1)OCCO2	ClpP mod 28µM
O=C(CSCc1c(Cl)cccc1Cl)Nc1ccc2c(c1)OCCO2	ClpP mod 16µM (no result: GALK inhibitor)
COc1ccc(C(=O)N/N=C/c2ccc(OC(=O)c3cccc4ccccc34)c([N+](=O)[O-])c2)cc1	none
Cc1cc(C)c(C)c(S(=O)(=O)Nc2ccccc2C(=O)NCCCn2ccnc2)c1C	ClpP mod 35µM
Cc1nc(NC(=O)c2cc3c(C)nn(-c4ccccc4)c3s2)sc1C(=O)Nc1ccccc1	none
COc1ccccc1N(C)c1cc2c(c3c1ccn3C)C1CCC2C1 (stereo not given)	ClpP mod 31.6µM (no result: GALK inhibitor, Eya2 inh, USP2a inh)
Fc1ccc(CNc2nc(-c3ccco3)cc(C(F)(F)F)n2)cc1	ClpP mod 25µM
CSc1c(C#N)c(N)c(C#N)c2c1COC(C)(C)C2	ClpP mod 14µM
O=C(NCc1ccco1)c1cc2nc(-c3cccs3)cc(C(F)(F)F)n2n1	ClpP mod 35µM
COc1ccc(C(=O)NCc2nnc(SCC(=O)Nc3ccc(C)cc3)n2-c2ccccc2)cc1	none (no result: GALK inhibitor, Eya2 inh, USP2a inh)
COc1ccc2cc(-c3cc(C(=O)O)c4ccccc4n3)ccc2c1	ClpP mod 25µM
CC(=O)Nc1nonc1-c1nc2ccccc2n1N(C(C)=O)C(C)=O	ClpP mod 28µM
N#C/C(=C\C1CC=CCC1)c1nc2ccccc2[nH]1 (stereo not given)	ClpP mod 32µM
Cc1ccccc1Oc1ncnc2oc(-c3ccccc3)cc12	ClpP mod 32µM
CCCCNC(=O)c1c(O)c2cccc3c2n(c1=O)CCC3	ClpP mod 11µM
CC1CCN(C(=O)COC(=O)c2n[nH]c3ccccc23)CC1	ClpP mod 28µM
COc1cc(C2CC(=O)n3c(nc4ccccc43)S2)cc(OC)c1OC (stereo not given)	none (no result: ClpP mod)
c1ccc(-c2noc(-c3cccc4ccccc34)n2)cc1	ClpP mod 28µM
O=C(NC1CCCCC1)C1(S(=O)(=O)c2ccc(Cl)cc2)CC1	none (no result: ClpP mod)
O=C(Nc1cccc(C(F)(F)F)c1)c1cccnc1NCCO	none (no result: ClpP mod)
Fc1ccc2[nH]c(-c3cccs3)cc2c1	ClpP mod 11µM (no result: GALK inhibitor, Eya2 inh, USP2a inh)
Cc1cccc(N2C(=O)C3CCCN3C2=S)c1C (stereo not given)	none (no result: GALK inhibitor)
COc1cc(OC)cc(-c2ncc3ccccn23)c1	ClpP mod 25.1µM
Cc1ccc(C(=O)Nc2ccc3c(c2)OCO3)cc1	none
O=c1[nH]c(NCCO)nc2c1C1(CCCCC1)Cc1ccccc1-2	ClpP mod 32µM
COc1ccc(-c2nc(CSCC(=O)NCc3ccc4c(c3)OCO4)c(C)o2)cc1OC	none
O=S(=O)(c1ccc(Br)s1)N1CCN(CCOc2ccccc2)CC1	none (no result: GALK inhibitor)
CCOC(=O)C1=C(C)NC2=C(C(=O)CCC2)C1c1cccnc1 (stereo not given)	ClpP mod inconclusive
Cc1c2ccccc2cc[n+]1C	none (no result: GALK inhibitor, Eya2 inh, USP2a inh)
O=C(Cc1ccc([N+](=O)[O-])cc1)NCc1cccnc1	none (no result: GALK inhibitor)

Screening results (PubChem BioAssay)
